# Records with an inconclusive call do not appear. Activity calls are given as the source filed them. The calls were made as follows, unless noted: active = hit-call score of the fitted dose curve at least 0.9, where 1 is the maximum; inconclusive = response in the unintended direction; inactive = score below 0.9.
# Tests used:
# [1] = target: human Peroxisome Proliferator-activated Receptor alpha (PPARa), PPARA (gene 5465) (UniProt Q07869); test: ATG_PPARa_TRANS: Attagene TRANS-FACTORIAL HepG2 Assay for human Peroxisome Proliferator-activated Receptor alpha (PPARa) (AID 2283001);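 as to AC50: potency for gain of reporter signal over DMSO so agonist or activator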
# How it was run: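 Measures transcriptional activity of an exogenous chimeric PPARa-Gal4 protein in transiently transfected HepG2 cells after 24 h dosing. Reporter mRNA quantified via RT-PCR and capillary electrophoresis; DMSO served as negative control.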
# [2] = target: human Peroxisome Proliferator-activated Receptor delta (PPARd), PPARD (gene 5467) (UniProt Q03181); test: ATG_PPARd_TRANS: Attagene TRANS-FACTORIAL HepG2 Assay for human Peroxisome Proliferator-activated Receptor delta (PPARd) (AID 2283002)
# How it was run: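 HepG2 cells transiently transfected with GAL4-UAS multiplexed reporter units driven by exogenous chimeric NR-GAL4 proteins; 24 h compound exposure. Reporter mRNA measured by RT-PCR, 6-FAM primer extension, HpaI digestion and capillary electrophoresis; gain of signal fitted relative to DMSO.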
# [3] = target: Retinoic acid receptor alpha (Homo sapiens) (UniProt P10276); test: ATG_RARa_TRANS: Attagene TRANS-FACTORIAL HepG2 Assay for human Retinoic Acid Receptor alpha (RARa) (AID 2283005)
# How it was run: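 HepG2 transiently transfected with multiplex GAL4-UAS reporter units including a human RARa–GAL4 chimera; 24 h compound exposure. Reporter mRNA quantified by RT-PCR, 6-FAM labeling and capillary electrophoresis; gain of signal versus DMSO.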
# [4] = target: Peroxisome proliferator-activated receptor gamma (Homo sapiens) (UniProt P37231); test: ATG_PPARg_TRANS: Attagene TRANS-FACTORIAL HepG2 Assay for human Peroxisome Proliferator-activated Receptor-gamma (PPARg) (AID 2283007)
# How it was run: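 HepG2 cells transiently transfected with multiplexed GAL4-UAS reporter units and exogenous chimeric NR-Gal4 proteins; reporter mRNA quantified after 24 h compound exposure by RT-PCR, fluorescent labelling, HpaI digestion and capillary electrophoresis; gain-of-signal fitted versus DMSO baseline.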
# [5] = target: Nuclear receptor subfamily 1 group I member 2 (Homo sapiens) (UniProt O75469); test: ATG_PXR_TRANS: Attagene TRANS-FACTORIAL HepG2 Assay for human Pregnane X Receptor (PXR) (AID 2283008)
# How it was run: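 HepG2 cells transiently transfected with multiple reporter units, here a PXR-GAL4 chimera driving a GAL4-UAS reporter; 24 h compound exposure. Reporter mRNA measured by RT-PCR, FAM labelling and capillary electrophoresis; gain of signal fitted against DMSO baseline.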
# [6] = target: human RAR-related Orphan Receptor beta (RORb), RORB (gene 6096) (UniProt Q92753); test: ATG_RORb_TRANS: Attagene TRANS-FACTORIAL HepG2 Assay for human RAR-related Orphan Receptor beta (RORb) (AID 2283010)
# How it was run: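 HepG2 cells were transiently transfected with multiplexed GAL4-UAS reporter units expressing chimeric nuclear receptor–GAL4 proteins, then dosed for 24 h. Reporter mRNA was quantified by RT-PCR with fluorescent labelling and capillary electrophoresis; gain of signal was fitted relative to DMSO.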
# [7] = target: Retinoic acid receptor RXR-alpha (Homo sapiens) (UniProt P19793); test: ATG_RXRa_TRANS: Attagene TRANS-FACTORIAL HepG2 Assay for human Retinoid X Receptor alpha (RXRa) (AID 2283012)
# How it was run: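 HepG2 cells transiently transfected with multiplexed GAL4-UAS reporter units and chimeric NR-GAL4 fusions, dosed 24 h. Reporter mRNA measured by RT-PCR, FAM labelling, HpaI digestion and capillary electrophoresis; gain-of-signal fitted relative to DMSO baseline.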
# [8] = target: human Retinoid X Receptor beta (RXRb), RXRB (gene 6257) (UniProt P28702); test: ATG_RXRb_TRANS: Attagene TRANS-FACTORIAL HepG2 Assay for human Retinoid X Receptor beta (RXRb) (AID 2283013)
# How it was run: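 HepG2 cells transiently transfected with multiplexed reporter units driven by GAL4-UAS and exogenous chimeric NR-Gal4 proteins; treated 24 h. Reporter mRNA measured by RT-PCR, 6-FAM labelling and capillary electrophoresis; gain-of-signal fitted versus DMSO baseline.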
# [9] = target: human Thyroid Receptor alpha (THRa1), THRA (gene 7067) (UniProt P10827); test: ATG_THRa1_TRANS: Attagene TRANS-FACTORIAL HepG2 Assay for human Thyroid Receptor alpha (THRa1) (AID 2283014)
# How it was run: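 HepG2 cells transiently transfected with multiplexed GAL4-UAS reporter units for exogenous chimeric THRa1-Gal4; reporter mRNA measured 24 h after dosing by RT-PCR, 6-FAM labelling, HpaI digestion and capillary electrophoresis. Gain-of-signal fitted versus DMSO baseline.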
# [10] = read-out: Intercellular Adhesion Molecule 1 (ICAM1), ICAM1 (gene 3383); test: BSK_3C_ICAM1: BioMAP Diversity Plus: 3C Assay for Intercellular Adhesion Molecule 1 (ICAM1) Biomarker Activity (AID 2283003; active = hit-call score of the fitted dose curve at least 0.9, where 1 is the maximum; inactive = score below 0.9); details: primary human endothelial cells (HUVEC); actives raise or lower the signal
# How it was run: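 Primary human umbilical vein endothelial cells in the BioMAP 3C system were exposed to chemicals for 24 h, then ICAM-1 was quantified by ELISA. Activity was fitted bidirectionally against the DMSO negative control baseline.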
# [11] = BSK_3C_Proliferation: Cell Proliferation Assessment in the BioMAP Diversity Plus: 3C Assay (AID 2283006; active = hit-call score of the fitted dose curve at least 0.9, where 1 is the maximum; inactive = score below 0.9;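 as to AC50: potency may reflect either rise or fall in cell number versus DMSO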); details: primary human endothelial cells (HUVEC)
# How it was run: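 Human umbilical vein endothelial cells were grown sub-confluent and exposed to chemical for 48 h, then fixed with 10% TCA and stained with 0.1% sulforhodamine B; absorbance at 560 nm gave relative cell number, fitted bidirectionally against DMSO baseline.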
# [12] = read-out: Interleukin-1 alpha (IL1a), IL1A (gene 3552); test: BSK_BE3C_IL1a: BioMAP Diversity Plus: BE3C Assay for Interleukin-1 alpha (IL1a) Biomarker Activity (AID 2283016; active = hit-call score of the fitted dose curve at least 0.9, where 1 is the maximum; inactive = score below 0.9); details: primary human bronchial epithelial cells; actives raise or lower the signal
# How it was run: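 Human primary bronchial epithelial cells (BE3C system) were dosed with compound and IL-1a measured by ELISA 24 h later. Activity was fitted bidirectionally against DMSO baseline; cytotoxicity was tracked in parallel cultures by SRB total-protein staining.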
# [13] = read-out: Monocyte Chemoattractant Protein-1 (MCP1), CCL2 (gene 6347); test: BSK_3C_MCP1: BioMAP Diversity Plus: 3C Assay for Monocyte Chemoattractant Protein-1 (MCP1) Biomarker Activity (AID 2283017; active = hit-call score of the fitted dose curve at least 0.9, where 1 is the maximum; inactive = score below 0.9); details: primary human endothelial cells (HUVEC); actives raise or lower the signal
# How it was run: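 Primary human umbilical vein endothelial cells (3C system) were exposed to test chemical for 24 h, after which MCP-1 was quantified by ELISA. Activity was fitted bidirectionally against DMSO as negative control and baseline.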
# [14] = read-out: Monocyte Chemoattractant Protein-1 (MCP1), CCL2 (gene 6347); test: BSK_4H_MCP1: BioMAP Diversity Plus: 4H Assay for Monocyte Chemoattractant Protein-1 (MCP1) Biomarker Activity (AID 2283018; active = hit-call score of the fitted dose curve at least 0.9, where 1 is the maximum; inactive = score below 0.9); details: primary human endothelial cells (HUVEC); actives raise or lower the signal
# How it was run: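 Human umbilical vein endothelial cells (4H system) dosed with chemical; MCP-1 measured by ELISA 24 h after dosing. Bidirectional curve fitting against DMSO negative control as baseline; parallel SRB total-protein staining tracks overt cytotoxicity.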
# [15] = read-out: Human Leukocyte Antigen - DR isotype (HLADR), HLA-DRA (gene 3122); test: BSK_3C_HLADR: BioMAP Diversity Plus: 3C Assay for Human Leukocyte Antigen - DR isotype (HLADR) Biomarker Activity (AID 2283019; active = hit-call score of the fitted dose curve at least 0.9, where 1 is the maximum; inactive = score below 0.9;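 as to outcome: ELISA of cell-surface HLA-DR on HUVEC 24 h after dosing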); details: primary human endothelial cells (HUVEC); actives raise or lower the signal
# How it was run: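 Primary human umbilical vein endothelial cells (3C system) were dosed with compound and cell-surface HLA-DR was quantified by ELISA at 24 h. Activity was fitted bidirectionally against DMSO as negative control and baseline.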
# [16] = read-out: Interleukin-8 (IL8), CXCL8 (gene 3576); test: BSK_3C_IL8: BioMAP Diversity Plus: 3C Assay for Interleukin-8 (IL8) Biomarker Activity (AID 2283020; active = hit-call score of the fitted dose curve at least 0.9, where 1 is the maximum; inactive = score below 0.9); details: primary human endothelial cells (HUVEC); actives raise or lower the signal
# How it was run: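 Primary human umbilical vein endothelial cells (3C system) were exposed to test chemical for 24 h, then IL-8 was quantified by ELISA. Responses were fitted bidirectionally against DMSO vehicle as baseline.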
# [17] = read-out: Monokine induced gamma interferon (MIG), CXCL9 (gene 4283); test: BSK_3C_MIG: BioMAP Diversity Plus: 3C Assay for Monokine induced gamma interferon (MIG) Biomarker Activity (AID 2283021; active = hit-call score of the fitted dose curve at least 0.9, where 1 is the maximum; inactive = score below 0.9); details: primary human endothelial cells (HUVEC); actives raise or lower the signal
# How it was run: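 Primary human umbilical vein endothelial cells in the 3C system were exposed to chemical for 24 h, after which MIG was quantified by ELISA. Activity was fitted bidirectionally against DMSO as negative control and baseline.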
# [18] = target: human RAR-related Orphan Receptor gamma (RORg), RORC (gene 6097) (UniProt P51449); test: ATG_RORg_TRANS: Attagene TRANS-FACTORIAL HepG2 Assay for human RAR-related Orphan Receptor gamma (RORg) (AID 2283011);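 as to AC50: potency for induction of reporter transcripts above DMSO so activators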
# How it was run: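 Readout: reporter transcript induction (RT-PCR, fluorescent primer extension, capillary electrophoresis) after 24 h compound exposure of transiently transfected HepG2 cells carrying a RORg-Gal4 chimera and GAL4-UAS reporters; DMSO served as baseline, with increasing signal fitted.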
# [19] = read-out: E-selectin (Homo sapiens) (UniProt P16581); test: BSK_3C_Eselectin: BioMAP Diversity Plus: 3C Assay for Eselectin Biomarker Activity (AID 2283015; active = hit-call score of the fitted dose curve at least 0.9, where 1 is the maximum; inactive = score below 0.9;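 also: cell surface E-selectin protein quantified by ELISA 24 h after dosing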); details: primary human endothelial cells (HUVEC); actives raise or lower the signal
# How it was run: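 Primary human umbilical vein endothelial cells (3C system) were dosed with chemical and cell-surface E-selectin measured by ELISA 24 h later. Bidirectional curve fitting used DMSO as negative control and baseline.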
# [20] = target: human Retinoic Acid Receptor beta (RARb), RARB (gene 5915) (UniProt P10826); test: ATG_RARb_TRANS: Attagene TRANS-FACTORIAL HepG2 Assay for human Retinoic Acid Receptor beta (AID 2283004)
# How it was run: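 HepG2 cells transiently transfected with multiplexed GAL4-UAS reporter units expressing chimeric NR–Gal4 fusions; 24 h compound exposure. Reporter mRNA quantified by RT-PCR, 6-FAM labelling, HpaI digestion and capillary electrophoresis; gain-of-signal fitted against DMSO baseline.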
# E-selectin (Homo sapiens), sequence (P16581 whole entry, looked up): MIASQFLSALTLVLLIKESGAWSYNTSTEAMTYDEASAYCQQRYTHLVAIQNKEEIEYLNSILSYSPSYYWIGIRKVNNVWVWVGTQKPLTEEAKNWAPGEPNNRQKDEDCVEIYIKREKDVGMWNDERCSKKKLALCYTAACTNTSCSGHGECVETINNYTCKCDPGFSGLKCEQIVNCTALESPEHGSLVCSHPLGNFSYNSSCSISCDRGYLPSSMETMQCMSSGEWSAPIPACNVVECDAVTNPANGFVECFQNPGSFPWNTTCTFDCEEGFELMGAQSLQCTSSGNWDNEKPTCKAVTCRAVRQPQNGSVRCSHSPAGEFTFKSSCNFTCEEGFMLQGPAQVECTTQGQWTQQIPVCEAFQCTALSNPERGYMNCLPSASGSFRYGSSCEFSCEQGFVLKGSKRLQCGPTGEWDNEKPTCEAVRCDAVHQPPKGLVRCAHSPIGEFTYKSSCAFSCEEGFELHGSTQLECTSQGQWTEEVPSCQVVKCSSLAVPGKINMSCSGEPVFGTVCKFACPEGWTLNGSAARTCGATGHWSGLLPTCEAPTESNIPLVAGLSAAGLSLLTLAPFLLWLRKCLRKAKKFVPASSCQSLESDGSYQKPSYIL
# human Peroxisome Proliferator-activated Receptor alpha (PPARa), PPARA (gene 5465), sequence (Q07869 whole entry, looked up, the tested form may be a part): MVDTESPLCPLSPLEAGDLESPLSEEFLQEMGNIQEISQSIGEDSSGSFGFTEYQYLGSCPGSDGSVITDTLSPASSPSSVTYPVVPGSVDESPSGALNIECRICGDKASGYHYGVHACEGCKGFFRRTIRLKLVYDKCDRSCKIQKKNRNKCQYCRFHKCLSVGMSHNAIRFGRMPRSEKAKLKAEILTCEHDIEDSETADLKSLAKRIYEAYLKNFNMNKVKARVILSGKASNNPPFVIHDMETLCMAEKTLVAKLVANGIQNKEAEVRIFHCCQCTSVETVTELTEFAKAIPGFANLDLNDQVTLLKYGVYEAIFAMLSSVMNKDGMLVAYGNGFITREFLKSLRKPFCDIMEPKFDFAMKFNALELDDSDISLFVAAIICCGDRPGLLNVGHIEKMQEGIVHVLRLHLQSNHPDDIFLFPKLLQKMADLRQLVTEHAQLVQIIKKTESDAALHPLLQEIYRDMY
# human RAR-related Orphan Receptor beta (RORb), RORB (gene 6096), sequence (Q92753 whole entry, looked up, the tested form may be a part): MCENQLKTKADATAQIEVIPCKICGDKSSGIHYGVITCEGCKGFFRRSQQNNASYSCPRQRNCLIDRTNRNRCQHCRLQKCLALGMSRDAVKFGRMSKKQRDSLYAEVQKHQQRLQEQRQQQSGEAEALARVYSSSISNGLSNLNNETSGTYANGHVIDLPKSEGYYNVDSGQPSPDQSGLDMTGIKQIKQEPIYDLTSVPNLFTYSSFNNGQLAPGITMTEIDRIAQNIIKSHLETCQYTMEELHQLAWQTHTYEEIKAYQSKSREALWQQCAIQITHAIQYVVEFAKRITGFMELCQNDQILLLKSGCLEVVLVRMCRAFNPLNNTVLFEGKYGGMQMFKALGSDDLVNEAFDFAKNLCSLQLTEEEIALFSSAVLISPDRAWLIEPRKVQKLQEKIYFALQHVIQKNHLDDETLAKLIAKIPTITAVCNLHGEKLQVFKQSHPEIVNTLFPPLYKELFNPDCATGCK
# human Peroxisome Proliferator-activated Receptor delta (PPARd), PPARD (gene 5467), sequence (Q03181 whole entry, looked up, the tested form may be a part): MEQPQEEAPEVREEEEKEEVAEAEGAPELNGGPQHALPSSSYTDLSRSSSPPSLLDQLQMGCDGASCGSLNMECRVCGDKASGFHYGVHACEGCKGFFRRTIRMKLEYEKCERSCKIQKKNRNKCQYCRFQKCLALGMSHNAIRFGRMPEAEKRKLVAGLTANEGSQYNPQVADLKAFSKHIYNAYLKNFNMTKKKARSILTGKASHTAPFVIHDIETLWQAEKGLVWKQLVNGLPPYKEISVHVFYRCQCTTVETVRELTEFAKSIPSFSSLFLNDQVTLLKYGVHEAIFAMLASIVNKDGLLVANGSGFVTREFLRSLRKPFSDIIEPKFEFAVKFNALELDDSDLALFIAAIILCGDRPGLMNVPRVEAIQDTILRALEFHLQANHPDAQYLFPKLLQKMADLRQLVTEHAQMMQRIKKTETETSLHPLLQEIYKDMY
# human RAR-related Orphan Receptor gamma (RORg), RORC (gene 6097), sequence (P51449 whole entry, looked up, the tested form may be a part): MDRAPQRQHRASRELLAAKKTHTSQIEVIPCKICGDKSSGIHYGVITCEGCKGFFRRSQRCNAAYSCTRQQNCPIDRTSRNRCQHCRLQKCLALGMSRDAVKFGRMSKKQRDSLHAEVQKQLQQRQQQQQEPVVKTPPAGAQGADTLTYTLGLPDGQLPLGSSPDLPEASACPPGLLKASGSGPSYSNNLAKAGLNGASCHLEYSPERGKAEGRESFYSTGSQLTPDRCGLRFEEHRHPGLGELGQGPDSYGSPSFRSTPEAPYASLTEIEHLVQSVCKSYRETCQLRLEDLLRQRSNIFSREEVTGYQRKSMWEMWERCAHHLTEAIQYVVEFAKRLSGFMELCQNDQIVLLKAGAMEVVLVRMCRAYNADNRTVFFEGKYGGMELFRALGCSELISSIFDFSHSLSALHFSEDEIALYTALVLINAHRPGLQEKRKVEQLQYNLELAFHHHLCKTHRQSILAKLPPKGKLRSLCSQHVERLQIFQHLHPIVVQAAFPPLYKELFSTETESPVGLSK
# Peroxisome proliferator-activated receptor gamma (Homo sapiens), sequence (P37231 whole entry, looked up, the tested form may be a part): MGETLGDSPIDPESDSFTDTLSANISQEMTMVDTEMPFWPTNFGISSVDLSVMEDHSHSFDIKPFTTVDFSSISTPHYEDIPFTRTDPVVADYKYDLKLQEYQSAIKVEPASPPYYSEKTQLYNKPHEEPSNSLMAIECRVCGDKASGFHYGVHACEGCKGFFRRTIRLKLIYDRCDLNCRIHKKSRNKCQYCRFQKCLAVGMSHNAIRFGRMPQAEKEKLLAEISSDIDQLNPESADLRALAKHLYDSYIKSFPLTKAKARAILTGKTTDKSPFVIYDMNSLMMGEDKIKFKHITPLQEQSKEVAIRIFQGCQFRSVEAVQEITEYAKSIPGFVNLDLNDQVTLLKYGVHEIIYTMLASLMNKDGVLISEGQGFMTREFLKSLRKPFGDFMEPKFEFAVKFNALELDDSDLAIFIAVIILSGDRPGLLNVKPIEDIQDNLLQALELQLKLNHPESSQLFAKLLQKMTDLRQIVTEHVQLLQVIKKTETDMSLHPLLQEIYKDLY
# human Retinoid X Receptor beta (RXRb), RXRB (gene 6257), sequence (P28702 whole entry, looked up, the tested form may be a part): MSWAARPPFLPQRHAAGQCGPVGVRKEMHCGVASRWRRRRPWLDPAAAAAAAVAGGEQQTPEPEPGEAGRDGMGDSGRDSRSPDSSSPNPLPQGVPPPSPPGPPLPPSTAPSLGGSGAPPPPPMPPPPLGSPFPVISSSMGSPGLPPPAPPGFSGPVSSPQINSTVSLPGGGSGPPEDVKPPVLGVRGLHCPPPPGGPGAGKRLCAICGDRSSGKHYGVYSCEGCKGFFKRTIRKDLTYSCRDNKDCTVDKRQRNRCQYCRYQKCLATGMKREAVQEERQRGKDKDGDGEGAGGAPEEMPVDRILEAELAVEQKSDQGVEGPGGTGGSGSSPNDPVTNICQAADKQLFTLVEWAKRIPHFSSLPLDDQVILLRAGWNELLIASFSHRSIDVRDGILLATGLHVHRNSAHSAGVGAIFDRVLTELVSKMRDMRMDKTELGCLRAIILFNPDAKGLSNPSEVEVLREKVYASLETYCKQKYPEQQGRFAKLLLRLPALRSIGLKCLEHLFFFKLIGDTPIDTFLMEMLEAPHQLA
# Retinoic acid receptor RXR-alpha (Homo sapiens), sequence (P19793 whole entry, looked up, the tested form may be a part): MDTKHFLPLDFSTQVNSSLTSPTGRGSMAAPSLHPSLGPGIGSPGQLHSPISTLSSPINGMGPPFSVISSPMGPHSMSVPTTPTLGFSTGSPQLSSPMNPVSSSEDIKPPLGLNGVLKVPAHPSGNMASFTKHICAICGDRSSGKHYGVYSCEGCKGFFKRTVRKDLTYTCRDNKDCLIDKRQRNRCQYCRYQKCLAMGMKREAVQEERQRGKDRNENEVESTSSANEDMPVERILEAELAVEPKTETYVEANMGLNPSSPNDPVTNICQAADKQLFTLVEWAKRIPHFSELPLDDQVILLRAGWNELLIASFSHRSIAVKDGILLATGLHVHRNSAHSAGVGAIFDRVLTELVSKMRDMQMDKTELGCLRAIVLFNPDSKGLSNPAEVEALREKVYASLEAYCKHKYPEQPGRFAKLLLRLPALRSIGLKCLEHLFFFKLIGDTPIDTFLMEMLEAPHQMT
# Nuclear receptor subfamily 1 group I member 2 (Homo sapiens), sequence (O75469 whole entry, looked up, the tested form may be a part): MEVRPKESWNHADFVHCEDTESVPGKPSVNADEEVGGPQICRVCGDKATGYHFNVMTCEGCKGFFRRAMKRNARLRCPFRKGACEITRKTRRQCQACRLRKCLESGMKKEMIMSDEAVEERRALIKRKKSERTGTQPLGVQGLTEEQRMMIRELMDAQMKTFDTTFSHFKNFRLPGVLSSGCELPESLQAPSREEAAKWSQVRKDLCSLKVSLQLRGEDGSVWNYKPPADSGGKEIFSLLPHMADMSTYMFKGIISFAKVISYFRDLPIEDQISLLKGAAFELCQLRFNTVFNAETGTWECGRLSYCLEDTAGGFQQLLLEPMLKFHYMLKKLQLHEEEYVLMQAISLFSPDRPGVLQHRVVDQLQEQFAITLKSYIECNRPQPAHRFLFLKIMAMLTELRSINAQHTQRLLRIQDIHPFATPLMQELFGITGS
# human Thyroid Receptor alpha (THRa1), THRA (gene 7067), sequence (P10827 whole entry, looked up, the tested form may be a part): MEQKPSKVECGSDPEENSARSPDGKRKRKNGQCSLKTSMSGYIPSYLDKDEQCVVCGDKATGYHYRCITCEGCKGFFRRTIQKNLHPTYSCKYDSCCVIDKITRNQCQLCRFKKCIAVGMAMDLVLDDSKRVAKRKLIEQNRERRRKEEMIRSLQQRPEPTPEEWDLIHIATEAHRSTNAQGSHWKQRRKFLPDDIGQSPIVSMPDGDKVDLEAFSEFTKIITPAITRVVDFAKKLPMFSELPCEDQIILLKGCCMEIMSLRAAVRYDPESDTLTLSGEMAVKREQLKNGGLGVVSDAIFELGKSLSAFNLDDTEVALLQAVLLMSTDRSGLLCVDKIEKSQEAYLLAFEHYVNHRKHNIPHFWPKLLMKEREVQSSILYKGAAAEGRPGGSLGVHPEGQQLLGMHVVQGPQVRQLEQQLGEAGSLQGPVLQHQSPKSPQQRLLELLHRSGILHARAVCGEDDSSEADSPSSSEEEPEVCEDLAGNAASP
structure (smiles),measurement,setting,value
O=C1CCCCCCCCCCOCCCCO1,AC50,[1],40 µM (active)
same,outcome,[2],inactive
same,outcome,[3],inactive
same,AC50,[4],59.3 µM (active)
same,outcome,[5],inactive
same,outcome,[6],inactive
same,outcome,[7],inactive
same,outcome,[8],inactive
same,outcome,[9],inactive
CCn1c2ccccc2c2cc(N)ccc21,outcome,[1],inactive
same,outcome,[2],inactive
same,outcome,[10],inactive
same,AC50,[11],13.3 µM (active)
same,AC50,[4],22.9 µM (active)
same,AC50,[5],4.67 µM (active)
same,outcome,[7],inactive
same,AC50,[8],14.3 µM (active)
same,outcome,[9],inactive
same,outcome,[12],inactive
same,AC50,[13],0.641 µM (active)
same,AC50,[14],0.812 µM (active)
same,AC50,[15],1.57 µM (active)
same,outcome,[16],inactive
same,outcome,[17],inactive
CCCCC(CC)COC(=O)/C=C\C(=O)OCC(CC)CCCC (centres undefined),outcome,[1],inactive
same,outcome,[2],inactive
same,outcome,[10],inactive
same,outcome,[11],inactive
same,AC50,[4],4.7 µM (active)
same,AC50,[5],4.17 µM (active)
same,outcome,[12],inactive
same,outcome,[13],inactive
same,outcome,[14],inactive
same,outcome,[15],inactive
same,outcome,[16],inactive
same,outcome,[17],inactive
O=Nc1ccc(Nc2ccccc2)cc1,outcome,[1],inactive
same,outcome,[2],inactive
same,AC50,[4],26.6 µM (active)
same,outcome,[5],inactive
same,outcome,[6],inactive
same,AC50,[18],40.4 µM (active)
Cc1ccc(Nc2ccc(O)c3c2C(=O)c2ccccc2C3=O)cc1,outcome,[1],inactive
same,outcome,[2],inactive
same,outcome,[10],inactive
same,outcome,[11],inactive
same,outcome,[4],inactive
same,outcome,[5],inactive
same,outcome,[7],inactive
same,outcome,[9],inactive
same,outcome,[19],inactive
same,outcome,[12],inactive
same,outcome,[13],inactive
same,outcome,[14],inactive
same,outcome,[15],inactive
same,outcome,[16],inactive
same,outcome,[17],inactive
O=C(Oc1ccccc1)c1ccc(O)cc1,outcome,[1],inactive
same,outcome,[2],inactive
same,outcome,[4],inactive
same,outcome,[5],inactive
same,outcome,[6],inactive
same,outcome,[7],inactive
same,outcome,[8],inactive
same,outcome,[9],inactive
NCCNCCN,outcome,[1],inactive
same,outcome,[2],inactive
same,outcome,[10],inactive
same,outcome,[11],inactive
same,outcome,[4],inactive
same,outcome,[5],inactive
same,outcome,[6],inactive
same,outcome,[18],inactive
same,outcome,[8],inactive
same,outcome,[19],inactive
same,outcome,[12],inactive
same,outcome,[13],inactive
same,outcome,[14],inactive
same,outcome,[15],inactive
same,outcome,[16],inactive
same,outcome,[17],inactive
O=C[C@H](O)[C@H](O)[C@H](O)CO,outcome,[1],inactive
same,outcome,[2],inactive
same,outcome,[20],inactive
same,outcome,[3],inactive
same,outcome,[4],inactive
same,outcome,[18],inactive
O=C(Nc1ccccc1)c1cc([N+](=O)[O-])ccc1Cl,outcome,[1],inactive
same,outcome,[2],inactive
same,AC50,[4],19.8 µM (active)
same,AC50,[5],3.82 µM (active)
same,outcome,[6],inactive
same,outcome,[18],inactive
same,outcome,[7],inactive
same,outcome,[9],inactive
CCN(CC)c1ccc(C(=C2C=CC(=[N+](CC)CC)C=C2)c2ccc(S(=O)(=O)O)cc2S(=O)(=O)[O-])cc1,outcome,[1],inactive
same,outcome,[2],inactive
same,outcome,[4],inactive
same,outcome,[5],inactive
same,outcome,[6],inactive
same,outcome,[18],inactive
same,outcome,[7],inactive
same,AC50,[8],100 µM (active)
same,outcome,[9],inactive
C#C[C@]1(O)CC[C@H]2[C@@H]3CCC4=Cc5oncc5C[C@]4(C)[C@H]3CC[C@@]21C,AC50,[1],176 µM (active)
same,outcome,[2],inactive
same,outcome,[10],inactive
same,AC50,[11],20 µM (active)
same,outcome,[4],inactive
same,AC50,[5],5.38 µM (active)
same,outcome,[6],inactive
same,AC50,[7],120 µM (active)
same,AC50,[8],154 µM (active)
same,AC50,[12],33.4 µM (active)
same,outcome,[13],inactive
same,outcome,[14],inactive
same,AC50,[15],20 µM (active)
same,outcome,[16],inactive
same,outcome,[17],inactive
